# Measured values: PubChem BioAssay
# What was measured:
# [1] = biological target: Tumor necrosis factor receptor superfamily member 10B (Homo sapiens) (UniProt O14763); assay: viability loss of caspase-8 NB7 cells with TRAIL – with/without TRAIL, luminescence panel, confirmation (AID 651596); settings: NB7 neuroblastoma + caspase-8, TRAIL sensitization, NB7 Caspase-8, with TRAIL, mean of runs, at 10 µM, stronger effect = higher value
# [2] = as above; settings: NB7 neuroblastoma + caspase-8, without TRAIL, NB7 Caspase-8, without TRAIL, mean of runs, at 10 µM
# Sequence of Tumor necrosis factor receptor superfamily member 10B (Homo sapiens) (O14763 whole entry, looked up): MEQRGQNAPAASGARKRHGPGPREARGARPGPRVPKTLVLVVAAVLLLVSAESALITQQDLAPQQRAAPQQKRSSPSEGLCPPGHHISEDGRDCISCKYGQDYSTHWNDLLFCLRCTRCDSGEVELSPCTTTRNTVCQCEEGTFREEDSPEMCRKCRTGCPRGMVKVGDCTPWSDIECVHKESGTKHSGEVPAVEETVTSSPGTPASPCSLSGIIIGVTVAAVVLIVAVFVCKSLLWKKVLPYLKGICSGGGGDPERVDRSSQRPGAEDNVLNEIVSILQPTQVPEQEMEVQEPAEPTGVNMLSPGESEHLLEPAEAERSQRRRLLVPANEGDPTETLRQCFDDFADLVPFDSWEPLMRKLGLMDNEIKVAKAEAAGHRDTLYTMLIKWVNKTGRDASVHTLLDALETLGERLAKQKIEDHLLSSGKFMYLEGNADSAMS
SMILES,activity [1],activity [2]
COc1ccc2sc(NC(=O)c3ccco3)nc2c1,68.9%,74.8%
O=C(CCl)N(c1ccccc1)c1ccccc1,99.2%,99%
CC(=O)Nc1ccc(C=NNc2nnc(NN=Cc3ccc(NC(C)=O)cc3)c3ccccc23)cc1,68.6%,67.4%
Cc1ccc(C(C#N)=Cc2ccc3c(c2)OCO3)cc1,68.5%,65.2%
CCN(CC)c1ccc(C(=O)OCc2cc(=O)oc3cc(O)ccc23)cc1,83.8%,96%
CCCCn1c(NS(=O)(=O)c2ccc(C)cc2)c(S(=O)(=O)c2ccccc2)c2nc3ccccc3nc21,-5.92%,-15%
Cc1ccc(C(=O)Nc2ccc3nccnc3c2)cc1,77.5%,74.8%
Cc1nc2c(-c3ccc(F)cc3)cnn2c(N)c1-c1ccccc1,88.4%,86.9%
CC(C)c1ccc(/C=c2\sc3n(c2=O)C(N)=C(C#N)C(c2ccc(C(C)C)cc2)C=3C(N)=O)cc1 (stereo not drawn),76.7%,77.9%
O=C(COc1ccc2c(c1)OCO2)Nc1nccs1,52.9%,54%
O=C(Cn1ncc(Cl)c(Cl)c1=O)NCC1CCCCC1,98.9%,99.1%
C[C@@H](NC(=O)c1ncn2c1c(=O)[nH]c1ccc(Br)cc12)c1ccccc1,20.2%,13%
CCC(OC(=O)c1ccc(S(C)(=O)=O)c([N+](=O)[O-])c1)C(=O)NC1C2CC3CC(C2)CC1C3 (stereo not drawn),79.5%,97.7%
Cc1ccc2nc(Cl)c(/C=N/Nc3ccc(C(=O)O)cc3)cc2c1,90.2%,86.4%
CCOC(=O)CSc1nc(-c2ccncc2)ccc1C#N,55.8%,55.1%
CCOc1ccc2cc(C#N)c(SCC(=O)OC)nc2c1,57.9%,50.3%
Cc1ccc(CN=c2c([N+](=O)[O-])nn(-c3cccc(C)c3)n2O)cc1,16.2%,24.7%
CC(=O)Nc1ccc2nc(-c3ccccc3)cn2c1,46.1%,52.6%
C/C(=N/NC(=O)c1ccccn1)c1ccco1,35.1%,41.5%
COc1cc2sc3ccc(-c4ccc(CN5CCOCC5)cc4)cc3c(=O)c2cc1OC,46.9%,41.8%
Cc1ccc2nc(NC(=S)NC(=O)c3cccs3)sc2c1,82.5%,74.8%
COn1c(SCc2ccc(Cl)cc2)nc2ccccc2c1=O,67%,47.9%
Cc1cc(C)cc(NS(=O)(=O)c2ccc3[nH]cc(C(=O)NCc4ccco4)c(=O)c3c2)c1,80%,85.3%
CC(=O)Oc1ccc(/C=C/c2nc3ccccc3c(=O)o2)cc1,80.2%,75.2%
